# Measured values published in the supplement of paper PMC4380459.
# Test system: tubulin (bovine brain)
# Assay: tubulin polymerization end-point dOD, fold change relative to DMSO vehicle; higher = more polymerization (stabilization)
# Conditions: 50 µM; 60 min; 37 °C
# In short: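 Cytoskeleton HTS-Tubulin polymerization kit: bovine brain tubulin (4 mg/ml in G-PEM buffer with PIPES pH 6.9, MgCl2, EGTA and GTP) was assembled on ice with compound at a final 50 μM in 0.5% DMSO in 384-well plates. Plates were warmed to 37°C in a Tecan reader and read at 340 nm every minute for 1 hour. The value is end-point change in optical density as percent fold change versus DMSO vehicle, with runs scaled by means and standard deviations of DMSO and reference-control wells.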
row,Compound,tubulin polymerization end-point dOD [%]
1,COc1cccc(N2CCN(C(=O)c3cc(C4CC4)nc4ccccc34)CC2)c1,-85.1
2,Cc1ccc(NC(=O)c2cc(F)c(Cl)cc2Cl)nc1,-57.6
3,Oc1ccccc1-c1nc2ccc(Cl)cn2c1NCc1ccc2c(c1)OCO2,7.3
4,CCC1c2ccsc2CC[NH+]1Cc1ccc(N2CCCC2=O)cc1 (stereo not given),-43.7
5,Cc1ccc(C(=O)Nc2nc3ccc(Oc4ccccc4)cc3s2)cn1,15.6
6,COc1ccccc1N1CC[NH+](Cc2c(-c3ccccc3)nc3sccn23)CC1,-21.9
7,COc1cn(-c2ccccc2)nc1C(=O)N1CCc2ccccc21,-57.4
8,O=C(Nc1ccc(N2CCCC2)cc1)C1COc2ccc(Cl)cc2C1 (stereo not given),19.2
9,O=C1N/C(=N/N=C/c2ccccc2O)SC1Cc1cc(C(F)(F)F)ccc1Cl (stereo not given),-23
10,COc1cc(-c2onc3ccc(Cl)cc23)cc(OC)c1OC,95.2
11,CCc1ccccc1NC(=O)CSc1nc2cc3c(cc2cc1C#N)OCO3,56.6
12,C=CCOc1ccccc1NC(=O)c1cc(-c2c(C)nn(C)c2C)n[nH]1,-31.9
13,CCOc1ccc2nc(SCC(=O)Nc3ccccc3CC)c(C#N)cc2c1,-22.2
14,COc1cc(Br)c(-c2cc3cc(Cl)ccc3oc2=O)cc1OC,77.7
15,O=C(NC1=NCCS1)c1sc2cccc(F)c2c1COc1ccccc1,34.2
16,COC(=O)Nc1nc2cc(C(=O)c3ccccc3)ccc2[nH]1 [Mebendazole],6.22
17,Cc1ccc(C)c(NC(=O)CSc2nc3ccc(C(C)C)cc3cc2C#N)c1,-39.1
18,Nc1cccc2c1C(=O)c1cccc(NC(=O)c3ccccc3)c1C2=O,24.7
19,CCOc1ccc(S(=O)(=O)Nc2cc(Br)c3oc(C)c(C(C)=O)c3c2)cc1,-25.4
20,O=C(Nc1ncc(Cc2ccccc2Br)s1)c1cnccn1,6.47
21,Cc1ccccc1/C=N/N=C1\NC(=O)C(Cc2ccccc2C)S1 (stereo not given),-10.8
22,Cc1cccc2cc3c(N)c(C(=O)Nc4ccccc4N4CCOCC4)sc3nc12,411
23,Cc1ccc(Nc2nc(N)nc(CN3C(=O)NC(C)(c4ccccc4)C3=O)n2)cc1 (stereo not given),48.1
24,O=C(Nc1nc2ccccc2[nH]1)c1cccc2ccccc12,-76.4
25,COc1cc2c(cc1OC)C(c1cccs1)N(C(=O)Nc1ccc(Cl)cc1)CC2 (stereo not given),70.5
26,CCCn1c(SCC(=O)Nc2ccccc2OC)nnc1-c1cccnc1,-56.1
27,CCC(C)Cc1c(C)sc2nc(SCc3nnc(C)o3)[nH]c(=O)c12 (stereo not given),-13.9
28,O=C(c1cccnc1N1CCCC1)N1CC=C(c2c[nH]c3ccccc23)CC1,-49.4
29,COc1ccc2cc(CN(Cc3cccs3)C(=O)Nc3ccccc3OC)c(=O)[nH]c2c1,17.1
30,CCc1ccccc1NC(=S)N(CCCO)Cc1cc2cc(C)cc(C)c2[nH]c1=O,-51.6
